Measured values as given in PubChem BioAssay (NCATS).
Where “and” joins values, the source holds several entries; their conditions need not be identical. Identical values can stand only once. Records with an inconclusive call do not appear. Calls of active or inactive are those of the source. Calls come from the whole dose curve; as a rule, active = well fitted curve in the direction sought with a large enough effect; inconclusive = small, poorly fitted or top-dose-only effect, or another doubt; inactive = no such curve, though single readings can be large; an effect the other way counts as inactive or inconclusive. Square brackets hold non-standard residues; d marks the D form. Peptide text beside a SMILES is read from it. * marks the point of attachment. Nva = CCC[C@H](N)C(=O)O; Cbz = O=C(OCc1ccccc1)*

Key:
[1] = Viability qHTS for spleen associated tyrosine kinase inhibitor (SYKi) naive MV4-11 cells (AID 1963823); details: MV4-11 AML viability, CellTiter-Glo luminescence, 72 h; series mostly up to 45 µM; note: nearly all actives have a fitted effect of over 40% in size
In short: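 Cells: MV4-11, SYK inhibitor naive, 500 per well. Treatment: library compounds, 72 hr, 37 C, 5% CO2. Read-out: CellTiter-Glo luminescence after 10 min RT.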

[2] = Viability qHTS for spleen associated tyrosine kinase inhibitor (SYKi) drug resistant MV4-11 cells (AID 1963824); details: SYKi-resistant MV4-11 viability, CellTiter-Glo, 72 h; series mostly up to 45 µM; note: nearly all actives have a fitted effect of over 35% in size
In short: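 CellTiter-Glo luminescence, read 10 min after reagent addition, reports viability after a 72 hr compound exposure. Cells are an MV4-11 line made resistant to SYK inhibition, seeded at 500 per well onto compound-containing plates.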

[3] = Quantitative highthroughput screen to assess conditional lethalithy of NOMO1 cells grown in RPMI1640 with untreated serum (RPMI+s) (AID 1963876); details: NOMO1 AML cells in RPMI+serum, CellTiter-Glo viability, 48 h; series mostly up to 45.8 µM; note: nearly all actives have a fitted effect of over 35% in size;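 for Viability: 100% = DMSO wells and 0% = empty wells without cells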
In short: (§1)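 Each medium arm—HPLM with 10% dialyzed FBS, or RPMI1640 with 5 mM glucose and 10% untreated or dialyzed FBS—was screened against an 11-point, 3-fold compound titration for 48 h at 37 °C, with CellTiter-Glo luminescence as endpoint.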

[4] = Quantitative highthroughput screen to assess conditional lethalithy of NOMO1 cells grown in RPMI1640 with dialyzed fetal bovine serum (RPMI+ds) (AID 1963877); details: NOMO1 in RPMI+dialyzed FBS viability, ATP luminescence, 48 h; series mostly up to 45.8 µM; note: nearly all actives have a fitted effect of over 30% in size;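 for Viability: 100% = DMSO control wells and 0% = empty wells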
In short: as §1

[5] = Quantitative highthroughput screen to assess conditional lethalithy of NOMO1 cells grown in Human Plasma-Like Medium with dialyzed fetal bovine serum (HPLM+ds) (AID 1963878); details: NOMO1 AML cells in HPLM+ds, CellTiter-Glo viability, 48 h; series mostly up to 45.8 µM; note: nearly all actives have a fitted effect of over 35% in size;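 for Viability: 100% = DMSO wells and 0% = empty wells on each plate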
In short: as §1

[6] = Quantitative highthroughput screen to assess conditional lethalithy of P12 Ichikawa cells grown in Human Plasma-Like Medium with dialyzed fetal bovine serum (HPLM+ds) (AID 1963879); details: ATP luminescence, 48 h; Potency: viability; series mostly up to 45.8 µM; note: nearly all actives have a fitted effect of over 35% in size
In short: as §1

[7] = Quantitative highthroughput screen to assess conditional lethalithy of P12 Ichikawa cells grown in RPMI1640 with dialyzed fetal bovine serum (RPMI+ds) (AID 1963880); details: ATP luminescence, 48 h; Potency: P12-Ichikawa viability; series mostly up to 45.8 µM; note: nearly all actives have a fitted effect of over 35% in size;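 for Viability: 100% = DMSO wells and 0% = empty wells on each plate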
In short: as §1

[8] = Quantitative highthroughput screen to assess conditional lethalithy of P12 Ichikawa cells grown in RPMI1640 with untreated serum (RPMI+s) (AID 1963881); details: ATP luminescence, 48 h; Potency: viability; series mostly up to 45.8 µM; note: nearly all actives have a fitted effect of over 35% in size;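 for Viability: 100% = DMSO wells and 0% = empty wells without cells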
In short: as §1

[9] = Quantitative highthroughput screen to assess conditional lethalithy of SEM cells grown in Human Plasma-Like Medium with dialyzed fetal bovine serum (HPLM+ds) (AID 1963882); details: SEM B-ALL cells in HPLM+ds, CellTiter-Glo viability, 48 h; series mostly up to 45.8 µM; note: nearly all actives have a fitted effect of over 35% in size
In short: as §1

[10] = Quantitative highthroughput screen to assess conditional lethalithy of SEM cells grown in RPMI1640 with dialyzed fetal bovine serum (RPMI+ds) (AID 1963884); details: SEM B-ALL cells, RPMI+dialyzed FBS, CellTiter-Glo viability, 48 h; series mostly up to 45.8 µM; note: nearly all actives have a fitted effect of over 35% in size;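 for Viability: 100% = DMSO control wells and 0% = empty wells without cells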
In short: as §1

[11] = Cellular viability qHTS for adrenocortical cancer (ACC) cell line NCI-H295R (AID 1963990); details: CellTiter-Glo ATP luminescence, 48 h; series mostly up to 46.1 µM; note: nearly all actives have a fitted effect of over 60% in size;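 for activity change, negative = viability loss: 0% = DMSO only wells and -100% = full killing with cytotoxic reference compound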
In short: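 Viability of NCI-H295R after 48 h of treatment (final up to 46 uM) measured through cellular ATP luminescence.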

[12] = Quantitative highthroughput screen to assess conditional lethalithy of SEM cells grown in RPMI1640 with unreated serum (RPMI+s) (AID 1963883); details: SEM B-ALL cells, CellTiter-Glo viability, 48 h; series mostly up to 45.8 µM; note: nearly all actives have a fitted effect of over 35% in size;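 for Viability: 100% = DMSO wells and 0% = empty wells without cells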
In short: as §1

[13] = Cellular viability qHTS for adrenocortical cancer (ACC) cell line SW-13 (AID 1963989); details: SW-13 ACC cells viability, CellTiter-Glo, 48 h; activity (max response): hits give low values; note: nearly all actives have a fitted effect of over 65% in size;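 for activity (max response): cells grown in serum-free medium with ITS supplement; % is set by controls: 0 for no effect and ±100 for the full control effect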
In short: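 Here, serum-free SW-13 cultures were dosed up to 46 uM. Following 48 h, ATP-dependent luminescence (CellTiter-Glo) reported viable cells, and logistic modeling produced IC50 values.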
Potency is the fitted concentration of half-maximal effect.

CN(C)Cc1ccc(-c2nc3cccc4c3n2CCNC4=O)cc1
inactive: Potency [3] | Potency [4] | Potency [5] | Potency [6] | Potency [7] | Potency [8] | Potency [9] | Potency [10]
active: Potency [1] 16.6 µM | Potency [2] 18.4 µM | Potency [11] 25.1 µM

O=C(NC1CCNCC1)c1[nH]ncc1NC(=O)c1c(Cl)cccc1Cl
active: Potency [1] 0.59 µM | Potency [2] 0.411 µM | Potency [3] 1.32 µM | Potency [4] 1.18 µM | Potency [5] 1.18 µM | Potency [6] 1.66 µM | Potency [7] 2.35 µM | Potency [8] 1.48 µM | Potency [9] 1.05 µM | Potency [12] 1.32 µM | Potency [13] 1.12 µM | Potency [11] 15.8 µM

COC(=O)N1CC2(CC2)C[C@H](C(=O)NO)[C@H]1C(=O)N1CCN(c2ccccc2)CC1
active: Potency [3] 0.524 µM | Potency [4] 3.31 µM | Potency [5] 0.295 µM | Potency [6] 0.331 µM | Potency [7] 1.05 µM | Potency [8] 2.34 µM | Potency [9] 1.17 µM | Potency [10] 0.66 µM
inactive: Potency [1] | Potency [2] | activity (max response) [13] -14.2% | Potency [11]

O=C1CCc2ccc(OCCCCN3CCN(c4cccc(Cl)c4Cl)CC3)cc2N1
inactive: Potency [3] | Potency [4] | Potency [5] | Potency [6] | Potency [7] | Potency [8] | Potency [9] | Potency [12] | Potency [11]
active: Potency [1] 10.5 µM | Potency [2] 9.34 µM

COc1ccc(F)c(F)c1C(=O)c1cnc(NC2CCN(S(C)(=O)=O)CC2)nc1N
active: Potency [1] 0.651 µM | Potency [2] 580 nM and 742 nM | Potency [3] 4.69 µM | Potency [4] 6.62 µM | Potency [5] 4.18 µM | Potency [6] 20.9 µM | Potency [7] 11.8 µM | Potency [8] 11.8 µM | Potency [9] 4.69 µM | Potency [10] 5.9 µM | Potency [13] 3.55 µM | Potency [11] 3.16 µM

CN1CC(=O)NC1=NC(=O)Nc1cccc(Cl)c1
inactive: Potency [1] | Potency [2] | Potency [3] | Potency [4] | Potency [5] | Potency [6] | Potency [7] | Potency [8] | Potency [9] | Potency [10] | activity (max response) [13] -5.87% | Potency [11]

COc1ccc(COc2cc3oc(=O)c4cc(C(C)O)ccc4c3cc2OC)cc1 (centres undefined)
active: Potency [2] 8.2 µM and 4.68 µM | Potency [8] 18.7 µM | Potency [9] 18.7 µM
inactive: Potency [1] | Potency [3] | Potency [4] | Potency [5] | Potency [6] | Potency [7] | Potency [11]

Cc1n[nH]c(C)c1Cc1sc2c(c1C(=O)N1C[C@H](O)CO1)c(=O)n(C)c(=O)n2CC(C)C
inactive: Potency [1] | Potency [2] | Potency [3] | Potency [4] | Potency [5] | Potency [6] | Potency [7] | Potency [8] | Potency [10] | activity (max response) [13] 15%

CCCCCN(C)CCC(O)(P(=O)(O)O)P(=O)(O)O
inactive: viability (% of control) [1] 73% [at 4.97 µM] | viability, % of control [2] 78.4% [at 4.97 µM] | Potency [3] | Potency [4] | Potency [5] | Potency [6] | Potency [7] | Potency [8] | Potency [10] | activity (max response) [13] -15.6% | activity change, negative = viability loss [11] -3.37% [at 3.81 µM]

CCOC(=O)[C@H](CCc1ccccc1)N[C@H]1CS[C@H](c2cccs2)CN(CC(=O)O)C1=O
active: Potency [1] 7.42 µM | Potency [2] 13.3 µM and 5.9 µM | Potency [3] 10.5 µM | Potency [4] 13.2 µM | Potency [5] 5.26 µM | Potency [6] 8.33 µM | Potency [7] 14.8 µM | Potency [8] 9.35 µM
inactive: Potency [9] | activity (max response) [13] 6.33% and 0.504% | Potency [11]

CCC[C@@H](C=O)NC(=O)[C@H](CC(C)C)NC(=O)[C@H](CC(C)C)NC(=O)OCc1ccccc1 (Cbz-Leu-Leu-[Nva]-aldehyde)
active: Potency [1] 0.742 µM | Potency [2] 0.934 µM | Potency [3] 1.32 µM | Potency [4] 2.64 µM | Potency [5] 1.87 µM | Potency [6] 3.32 µM | Potency [7] 3.32 µM | Potency [8] 2.64 µM | Potency [9] 2.35 µM | Potency [10] 1.48 µM | Potency [13] 2 µM | Potency [11] 1.58 µM

CCn1c(C(=O)N(C2CC2)C2CC2)cc2c3c(ncn3C)c(Nc3cc(C)n(C)n3)nc21
active: Potency [1] 1.03 µM and 1.48 µM | Potency [2] 2.31 µM and 3.72 µM | Potency [12] 20.9 µM
inactive: Potency [3] | Potency [4] | Potency [5] | Potency [6] | Potency [7] | Potency [8] | activity (max response) [13] -6.84%

O=C1CCC[C@@H]2[C@H]3CCC[N+]4([O-])CCC[C@@H](CN12)[C@@H]34 (some centres undefined)
active: Potency [3] 8.33 µM | Potency [4] 7.43 µM | Potency [5] 5.9 µM | Potency [9] 6.62 µM | Potency [12] 7.43 µM
inactive: Potency [1] | Potency [2] | Potency [6] | Potency [7] | Potency [8] | activity (max response) [13] -8.5% | Potency [11]

CC(C)Cc1ccc(C(C)C(=O)O)cc1 (centres undefined)
active: Potency [12] 12.9 µM
inactive: Potency [1] | Potency [2] | Potency [3] | Potency [4] | Potency [5] | Potency [6] | Potency [7] | Potency [8] | activity (max response) [13] 8.32% and 2.38% | Potency [11]

O[C@@H](COc1cccc2ncccc12)CN1CCN(C2c3ccccc3[C@@H]3[C@H](c4ccccc42)C3(F)F)CC1 (some centres undefined)
active: Potency [1] 5.9 µM and 9.2 µM | Potency [2] 6.61 µM and 9.2 µM | Potency [13] 20.6 µM | Potency [11] 3.55 µM
inactive: Potency [3] | Potency [4] | Potency [5] | Potency [6] | Potency [7] | Potency [8] | Potency [9] | Potency [10]
